The results in this text go back to PubChem BioAssay (Tox21).

Records with an inconclusive call do not appear. A call without a number means that no potency is given here. The source made the active and inactive calls. Calls come from the whole dose curve.

A short description of this experiment: p53 small molecule agonists, cell-based qHTS assay with rat liver microsomes: qHTS cell viability counter screen (AID 1963580). Note: nearly all actives have a fitted effect of over 45% in size. As to conditions: p53RE-bla HCT-116 + rat microsomes, ATP viability, 16 h; series mostly up to 66 µM. The source says: National Center for Advancing Translational Sciences [NCATS]
Division of Preclinical Innovation [DPI]
U.S. Environmental Protection Agency [EPA]
National Institutes of Environmental Health Sciences [NIEHS]
National Toxicology Program [NTP]
U.S. Food and Drug Administration [FDA]
p53, a tumor suppressor protein, is activated following cellular insult, including DNA damage and other cellular stresses. The activation of p53 regulates cell fate by inducing DNA repair, cell cycle arrest, apoptosis, or cellular senescence. The activation of p53, therefore, is a good indicator of DNA damage and other cellular stresses. The CellSensor p53RE-bla HCT-116 cell line contains a stably integrated beta-lactamase reporter gene under control of the p53 response elements. The activation of the reporter gene under culture conditions can be detected by fluorescence intensity. This cell line was used to screen the Tox21 10K compound library in the condition of presence of rat liver microsomes and to identify agonists that activate the p53 signaling pathway after in vitro metabolic activation (Ooka et al., Archive of Toxicology 96:1975-1987, 2022). The cytotoxicity of the Tox21 compound library against the p53 RE-bla HCT-116 cell line was tested in parallel by measuring the intra cellular ATP content in the same wells.
Tox21 Assay Protocol Summary:
The p53RE-bla cells were dispensed at 4,000cells/3ul/well in 1536-well black-clear bottom plates. After the assay plates were incubated at 37 C, 5% CO2 incubator for 5 hours, 23 nL of compounds dissolved in DMSO, positive controls or DMSO only was transferred to the assay plate. Following compound addition, 3 uL of rat liver microsomes (Molecular Toxicology, Boone, NC) at final concentration of 0.5 mg/mL and 1uL of B-Nicotinamide adenine dinucleotide 2'-phosphate (NADPH) at final concentration of 0.5 mg/mL were transferred to the assay plate. The plates were incubated at 37 C for 16 hours. 1 uL of LiveBLAzer detection mixture was added to each well and the plates were incubated at room temperature in the dark for 2 h. Fluorescence intensity at 460 and 530 nm emission and 405 nm excitation were measured by an Envision plate reader. For cell viability readout that measures cytotoxicity, 4 ul/well of CellTiter-Glo reagent was added into the assay plates using a Flying Reagent Dispenser. After 30 min incubation at room temperature, the luminescence intensity in the plates was measured using a ViewLux plate reader.
As to `CS(=O)(=O)c1ccc(-c2cn3ccccc3n2)cc1`, the Potency result is “inactive”.

Consider `CC(C)(C)C(=O)NCCCC(=O)O`, for which the Potency result is “inactive”.

Turning to `CCN(CC)C(C)=O`, the Potency entry is “inactive”.

Regarding `Oc1ccc(Nc2ccccc2)cc1`, the Potency entry is “inactive”.

Regarding `COc1ccc(CN(CCN(C)C)c2ncccn2)cc1`, the Potency entry was “inactive”.

For the compound `CC(C)(O)c1ccccc1`, the Potency result was “inactive”.

`CC1(C)OC[C@@H](COC(=O)CCc2ccc(OC[C@@H](O)CNCCNC(=O)N3CCOCC3)cc2)O1`: the Potency entry was “inactive”.

Take `CCC(C)(CCC(C)C)C(=O)[O][Sn]([CH3])([CH3])[O]C(=O)C(C)(CC)CCC(C)C` (stereo not given): the Potency entry is “inactive”.

In the case of `CN(C)CCC=C1c2ccccc2C=Cc2ccccc21`, the Potency result was “inactive”.

In the case of `CCOC(=O)c1c(N)sc2c1CCN(Cc1ccccc1)C2`, the Potency result was “inactive”.

For `CN1C[C@H](C(=O)N[C@]2(C)O[C@@]3(O)[C@@H]4CCCN4C(=O)[C@H](Cc4ccccc4)N3C2=O)C[C@@H]2c3cccc4[nH]cc(c34)C[C@H]21`, the Potency entry was “inactive”.

Regarding `O=C(O)c1ccccc1Cl`, the Potency entry was “inactive”.

For `O=S1OCCO1`, the Potency entry was “inactive”.

As to `C=CCc1ccccc1OCC(O)CNC(C)C` (stereo not given), the Potency result is “inactive”.

For the compound `CCn1cc(C(=O)O)c(=O)c2cc(F)c(N3CCN(C)CC3)cc21`, the activity change, negative = cytotoxicity was -0.739% [at 13.5 µM] (inactive).

For the compound `CN1CCN(CCCN2c3ccccc3Sc3ccc(Cl)cc32)CC1`, the Potency result is “inactive”.

Regarding `O=C(N[C@@H](Cc1ccccc1)[C@@H](O)C(=O)N1C[C@@H](O)[C@@H](O)C1)c1cc2cc(Cl)ccc2[nH]1`, the Potency entry is “inactive”.

As for `CC(CN1CC(=O)NC(=O)C1)N1CC(=O)NC(=O)C1` (stereo not given), the Potency result is “inactive”.

In the case of `CC(C(=O)O)c1ccc2c(c1)CC(=O)c1ccccc1S2` (stereo not given), the Potency result was “inactive”.

For the compound `CCCCCCCCCCCCCCCCOP(=O)([O-])OCC[N+](C)(C)C`, the Potency result was “inactive”.

With `CC(C)Nc1cccnc1N1CCN(C(=O)c2cc3cc(NS(C)(=O)=O)ccc3[nH]2)CC1`, the Potency entry is “inactive”.

Consider `CCc1nccnc1C`, for which the Potency result is “inactive”.

For `CCCC(=O)C(=O)O`, the Potency entry is “inactive”.

As to `CC(C)C1OCCN1CCOC(=O)NCCCCCCNC(=O)OCCN1CCOC1C(C)C` (stereo not given), the Potency entry is “inactive”.

With `Cc1ccc2oc(CN(Cc3ccccc3)C(=O)Nc3c(F)cc(F)cc3F)c(-c3ccc(Cl)cc3)c2c1`, the Potency entry was “inactive”.

Consider `Cc1c(NC(C)C)c(=O)n(-c2ccccc2)n1C`, for which the Potency entry was “inactive”.

Take `CCCCC(CC)COC(=O)CCCCCCCCC(=O)OCC(CC)CCCC` (stereo not given): the Potency entry is “inactive”.

In the case of `CCC1(CO)COCOC1`, the Potency entry is “inactive”.

Regarding `CC(=O)Nc1cc(S(=O)(=O)O)cc2cc(S(=O)(=O)O)c(N=Nc3ccccc3)c(O)c12`, the Potency result is “inactive”.

`CCOC(=O)C(Br)c1ccccc1` (stereo not given): the Potency result was “inactive”.

Turning to `O=NN(CCCl)C(=O)NCCCl`, the Potency result is “inactive”.

For `C=CC(=O)O`, the Potency entry is “inactive”.

Turning to `CCCCCCn1c(=O)c2c(ncn2C)n(C)c1=O`, the Potency entry was “inactive”.

With `O=C(O)c1cn(C2CC2)c2cc(Cl)c(F)cc2c1=O`, the Potency entry was “inactive”.

Take `C[N+]1(C)CCC(=C(c2ccccc2)c2ccccc2)CC1`: the Potency entry is “inactive”.

With `SC1CCCCC1`, the Potency result was “inactive”.

`NC(=O)NS(=O)(=O)c1ccc(N)cc1`: the Potency entry was “inactive”.

On to `CNS(=O)(=O)Cc1ccc2[nH]cc(CCN(C)C)c2c1`, for which the Potency result was “inactive”.

As for `Nc1cc(C(F)(F)F)ccc1S`, the Potency entry was “inactive”.

On to `CCC(=O)CC(C)CC` (stereo not given), for which the activity change, negative = cytotoxicity is 1.72% [at 0.249 µM] (inactive).
